Rows were chosen to be rich in hits. Some 18% of all compounds tested hit in one or more screens of this group.
PLK1 PBD inh: PLK1 (human) polo-box domain binding inhibition. Plk1 PBD binding of FITC phosphopeptide, fluorescence polarization. Potency, µM, inactives show max response, negative = inhibition, usual class: inhibitors. AID 720504. 360,000 compounds, 2.8% hits; further: series mostly up to about 57 µM; nearly all actives have a fitted effect of over 65% in size
KAT2A inh: blocks human GCN5L2 histone acetyltransferase; Q92830; GCN5L2 HAT assay, ThioGlo1 CoA-SH fluorescence; Potency, µM (titrated, usually from 58.9 µM), inactives show at the top dose activity change, negative = inhibition, hits mostly inhibitors; 390,000 compounds, 0.21% hits; AID 504327
Target sequence (Q92830 whole entry, looked up): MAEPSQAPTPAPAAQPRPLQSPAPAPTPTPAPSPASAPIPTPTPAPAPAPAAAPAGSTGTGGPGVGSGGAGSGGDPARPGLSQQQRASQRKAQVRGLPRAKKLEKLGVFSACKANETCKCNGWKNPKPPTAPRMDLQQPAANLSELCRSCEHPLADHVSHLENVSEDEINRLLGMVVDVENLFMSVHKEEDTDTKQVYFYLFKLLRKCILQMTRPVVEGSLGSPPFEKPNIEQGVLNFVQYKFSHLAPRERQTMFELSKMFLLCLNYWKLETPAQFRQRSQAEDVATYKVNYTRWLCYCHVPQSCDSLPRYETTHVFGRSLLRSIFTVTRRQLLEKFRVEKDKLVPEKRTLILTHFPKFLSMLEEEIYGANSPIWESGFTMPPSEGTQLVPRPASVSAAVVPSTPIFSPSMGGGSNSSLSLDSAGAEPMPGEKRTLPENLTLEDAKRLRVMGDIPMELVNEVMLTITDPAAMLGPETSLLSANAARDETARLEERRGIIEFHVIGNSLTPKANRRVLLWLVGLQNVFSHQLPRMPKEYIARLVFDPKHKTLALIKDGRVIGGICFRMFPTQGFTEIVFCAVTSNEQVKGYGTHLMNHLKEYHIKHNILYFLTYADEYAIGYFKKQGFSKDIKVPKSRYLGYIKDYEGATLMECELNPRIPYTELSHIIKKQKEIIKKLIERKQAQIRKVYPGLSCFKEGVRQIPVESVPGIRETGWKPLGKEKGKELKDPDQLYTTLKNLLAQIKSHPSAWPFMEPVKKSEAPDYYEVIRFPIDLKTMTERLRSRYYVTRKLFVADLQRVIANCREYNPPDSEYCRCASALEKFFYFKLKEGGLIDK
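qHTS, 1536-well. 20nM enzyme, pH 7.5 HEPES/EDTA/Tween-20 buffer; 15 min compound preinc., RT. Start: 75uM H3(1-25), 70uM AcCoA, 50uM ThioGlo1. Read Ex340/Em540 at t=0 (autofluorescence flag) and t=20 min.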
DT40 TDP1 no CPT: qHTS for Inhibitors of human tyrosyl-DNA phosphodiesterase 1 (TDP1): qHTS in cells in absence of CPT | DT40 Tdp1-/- hTDP1 cells, no CPT, ATP luminescence, 48 h | Potency, µM (series often up to 46.2 µM), for inactives: at the top dose activity change, negative = growth inhibition, actives largely listed as inhibitors | 420,000 compounds, 15% hits | AID 686978, 2013; further: nearly all actives have a fitted effect of over 55% in size
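Camptothecin absent (DMSO only). Human TDP1-complemented DT40 knockout cells, 400 cells/well, 37 °C for minimum 48 hr; ATP measured via CellTiter-Glo, 30 min dark incubation, luminescence.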
TDP1 inh: TDP1 (human) enzyme inhibition; 350,000 compounds, 0.28% hits; recombinant TDP1, AlphaScreen DNA substrate cleavage; Potency, µM (series often up to 130 µM), without a hit: at the highest dose activity change, negative = inhibition, usual class: inhibitors; Q9NUW8; further: nearly all actives have a fitted effect of over 40% in size
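Here, a 5' biotin and 3' phosphotyrosine-FITC DNA oligonucleotide reports Tdp1 activity: intact substrate bridges AlphaScreen beads, while cleavage leaves a 3' phosphate and drops signal. All incubations at room temperature.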
VDR inh: inhibitors of human vitamin D receptor; P11473; VDR-SRC2-3 peptide fluorescence polarization, 2 h; Potency, µM, without a hit: max response, negative = inhibition, usual class: inhibitors; 400,000 compounds, 0.93% hits
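The screen uses fluorescence polarization to detect compounds that interfere with recruitment of the SRC2-3 coactivator peptide to VDR; plates are read after 2 h at room temperature.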
TDP1 cell CPT: growth inhibition of DT40 Tdp1-/-;hTDP1 cells with camptothecin (screen for TDP1 inhibitors); AID 686979; Potency, µM (series often up to 46.2 µM), without a hit: at the top dose activity change, negative = growth inhibition, usual class: inhibitors; 420,000 compounds, 12% hits; chicken DT40 Tdp1-/-;hTDP1 cells + 20 nM CPT, ATP luminescence, 48 h; further: nearly all actives have a fitted effect of over 55% in size
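Chicken DT40 Tdp1-/- cells complemented with human TDP1, 400 cells/well, exposed to compounds plus 20 nM camptothecin for at least 48 h at 37 C; viability read as ATP content by CellTiter-Glo luminescence.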
* = called active by the depositor; ? = inconclusive; / = not tested or not shown; ! = a repeat was not active; [ ] = remark or other dose. The call rests on the fitted dose curve; in most records, active means well fitted curve in the direction sought with a large enough effect; inconclusive means small, poorly fitted or top-dose-only effect, or another doubt; inactive means no such curve, though single readings can be large; an effect the other way counts as inactive or inconclusive. On the % scale 0 is the no-effect control and ±100 the full control effect; potency means the concentration at half of the fitted maximal effect.

SMILES	PLK1 PBD inh	KAT2A inh	DT40 TDP1 no CPT	TDP1 inh	VDR inh	TDP1 cell CPT
CCOc1ccccc1N1CC(C(=O)N2CCc3ccccc3C2)CC1=O (centres undefined)	3.36µM*	-5.1%	14.6µM*	0.0%	?	16.4µM*
OCC[C@@H]1C[C@H](O)[C@@H](O)[C@@]2(Cc3ccccc3O2)O1	-2.7%	1.7%	23.4%	/	15.4%	-0.1%
O=c1c(N2CCc3ccccc3C2)csc2ccccc12	/	-11.5%	?	6.5%	3.2%	?
CCN(CC(=O)Nc1c(Cl)cccc1Cl)C(=O)C1CCN(c2ncnc3sc(C)c(C)c23)CC1	-1.1%	-0.4%	?	3.2%	-8.2%	-13.3%
COCCCn1c(SCC(=O)NCc2ccccc2)nc2c(sc3ccccc32)c1=O	/	1.4%	-16.8%	3.4%	15.8%	-15.0%
CC(C)Nc1nc(Cl)nc(N(C#N)CN2C(=O)c3ccccc3C2=O)n1	?	-0.2%	-25.5%	5.6%	-16.5%	3.1%
O=C1CSC(c2cccnc2)N1c1cccc(Cl)c1 (centres undefined)	-5.7%	-2.6%	-13.3%	1.2%	1.8%	0.5%
C[C@@H]1COC(=O)[C@@H](Cc2ccc(F)cc2)C/C=C\C[C@@H](CC(=O)N(CCO)Cc2ccccc2)C(=O)N1	-7.5%	0.4%	?	-0.4%	-11.4%	?
O=C(NCCCc1ccccc1)c1cccc(NC(=O)C2CCCCC2)c1	-0.5%	/	?	/	3.0%	-14.5%
COc1ccc(NC(=O)Nc2nnc(Cc3ccc(OC)c(OC)c3)s2)cc1	-2.4%	?	-2.3%	0.2%	9.0%	5.3%
Oc1ccc(C[C@H]2CNC(=S)N2CC2CCCN2C[C@H](Cc2ccc(O)cc2)N2C[C@H](Cc3ccc(O)cc3)N(CC3CCCCCC3)C2=S)cc1 (some centres undefined)	1.3%	/	18.4µM*	/	4.2%	23.1µM*
Cc1cccc(N(C)c2cc(C)nc3nc(C)nn23)c1	29.9µM*	-4.3%	?	0.0%	-14.6%	16.4µM*
O=C(c1cn(-c2ccccc2)nc1-c1cccs1)N1CCN(c2ccccc2)CC1	8.0%	0.8%	7.31µM*	7.4%	1.1%	7.31µM*
Cn1c(=O)c(=O)n(C)c2cc([N+](=O)[O-])c([N+](=O)[O-])cc21	-15.7%	-5.3%	18.4µM*	-2.5%	-9.9%	14.6µM*
CC(C)N1C(=O)S/C(=C/c2ccc(Sc3nc4ccccc4[nH]3)o2)C1=O	-1.9%	-4.0%	10.3µM*	7.9%	-0.4%	14.6µM*
Cc1nn(-c2ccccc2)nc1C(=O)Nc1nnc(C(F)(F)F)s1	-3.3%	-4.1%	?	2.5%	-1.6%	?
CCn1c(SCCN2CCOCC2)nc2c1c(=O)n(C)c(=O)n2C	2.2%	-7.2%	0.0%	/	-0.4%	19.7%
COc1ccccc1N(CC(=O)Nc1c(C)cccc1C)S(C)(=O)=O	-1.4%	-2.7%	0.4%	-1.4%	-4.0%	-0.1%
CCCCN(C(=O)c1cccc2c(=O)c(C)c(-c3ccccc3)oc12)c1ccccc1	-10.1%	-10.7%	8.2µM*	3.0%	0.7%	16.4µM*
CN(C)c1cc[n+](CC(=O)Nc2cc(C(F)(F)F)ccc2Cl)cc1	-2.8%	-13.8%	8.2µM*	2.1%	-1.4%	16.4µM*
CSc1ccc(CN(C)Cc2nc3ccccc3c(=O)[nH]2)cc1	-6.9%	-4.3%	14.6µM*	6.2%	2.7%	?
CC1CC(C)CN(C(C(=O)NC2CCCCC2)c2cc3ccccc3o2)C1 (centres undefined)	-22.5%	/	25.9µM*	/	/	?
CCOC(=O)[C@@H]1[C@H]2COc3cc(OC)ccc3[C@@H]2N2C(=O)N(c3ccccc3)C(=O)[C@]12C	-5.8%	?	-24.4%	3.2%	-19.1%	-19.2%
N#Cc1ccccc1NC(=S)NC(=O)c1cccnc1	11.9µM*	-6.7%	1.4%	0.8%	-12.0%	8.4%
Cc1ccc(CNC(=O)C2CCC(=O)N(C3CC3)C2)cc1 (centres undefined)	2.1%	-0.7%	20.6%	1.2%	-3.4%	-13.4%
SMILES	PLK1 PBD inh	KAT2A inh	DT40 TDP1 no CPT	TDP1 inh	VDR inh	TDP1 cell CPT
O=C1N[C@H](Cc2ccccc2)COC(=O)[C@H](Cc2ccc(F)cc2)CC/C=C/C[C@H]1CC(=O)N(CCO)Cc1ccccc1	6.9%	-10.0%	23.1µM*	-0.2%	-12.4%	?
CCC(=O)Nc1ccc(N/C(N)=N/c2nc(C)cc(C)n2)cc1	5.1%	4.5%	14.6µM*	1.2%	14.7%	13µM*
N#CC(=C1Nc2ccccc2N1)S(=O)(=O)c1ccccc1	3.36µM*	-15.4%	?	4.9%	50.1µM*	?
COCCn1c(=NC(=O)CCS(=O)(=O)c2ccccc2)sc2c(OC)ccc(OC)c21	-2.7%	-6.5%	?	3.9%	-6.4%	?
N#CC1=C(N)Oc2cc(N)ccc2C1c1ccc(Cl)cc1 (centres undefined)	3.3%	-14.3%	-0.9%	6.0%	-1.7%	-7.1%
O=C(NCc1ccccc1Cl)c1cc(-c2ccccc2)n[nH]1	/	-1.9%	?	2.8%	12.3%	?
CCOC(=O)N1CCN(C(=O)Cn2c(=O)sc3ccccc32)CC1	-3.9%	-7.4%	-25.2%	/	9.3%	-20.9%
COC(=O)c1ccccc1NC(=O)CN(c1ccc(Cl)cc1)S(=O)(=O)c1ccc(OC)cc1	/	-5.3%	9.2µM*	/	4.9%	20.6µM*
C[C@H](CO)N1C[C@H](C)[C@@H](CN(C)S(=O)(=O)c2ccccc2)Oc2c(NC(=O)NC3CCCCC3)cccc2C1=O	-19.5%	-1.0%	?	1.4%	-9.8%	18.4µM*
CCNc1nc(-c2sc(NC(=O)C(C)(C)C)nc2C)c(-n2cc(-c3ccccc3)nn2)s1	-21.2%	/	7.31µM*	/	/	10.3µM*
O=C1/C(=C/c2ccccc2)CCc2ccc(Cl)nc21	-12.0%	/	4.61µM*	/	50.1µM*	2.59µM*
COc1ccc(C(C)(C)C)cc1S(=O)(=O)n1ccnc1C	-3.1%	-7.1%	?	10.3%	12.8%	0.0%
CC(=O)Nc1ccc(-c2csc(NC(=O)C3CC(=O)N(c4ccc5c(c4)OCCO5)C3)n2)cc1 (centres undefined)	-3.5%	-8.6%	20.6µM*	1.2%	-1.6%	18.4µM*
CCNC(=O)C1(C)CCCN(C(=O)c2ccc3c(c2)C(C)(C)CCC3(C)C)C1 (centres undefined)	-7.1%	/	6.51µM*	/	/	5.8µM*
Cc1nn(CC(=O)NC2(C)CCS(=O)(=O)C2)c(C)c1S(=O)(=O)N(C)C (centres undefined)	-6.7%	-8.1%	4.0%	1.1%	12.7%	4.7%
CC(=O)N1CCc2cc(S(=O)(=O)NCCC3=CCCCC3)ccc21	-9.5%	/	2.59µM*	/	-3.0%	9.2µM*

Screens deposited in PubChem BioAssay by National Center for Advancing Translational Sciences (NCATS).
